# Out of some 110,000 compounds screened, about 230 (0.21%) showed an effect of 50% or more. Shown is part of a subset that was picked to be rich in strong results.
# Molecular target: DPAP1 (Plasmodium falciparum, UniProt Q8IIJ9)
# Assay: primary screen, percent inhibition; read by cleavage of a fluorogenic dipeptide substrate; higher = more effect of the substance
# Design: species or system P. falciparum D10 trophozoite lysates; single well
# 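Further: 30 min substrate incubation versus DMSO and 10 µM JCP410 controls.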
# DPAP1, sequence (Q8IIJ9 whole entry, looked up): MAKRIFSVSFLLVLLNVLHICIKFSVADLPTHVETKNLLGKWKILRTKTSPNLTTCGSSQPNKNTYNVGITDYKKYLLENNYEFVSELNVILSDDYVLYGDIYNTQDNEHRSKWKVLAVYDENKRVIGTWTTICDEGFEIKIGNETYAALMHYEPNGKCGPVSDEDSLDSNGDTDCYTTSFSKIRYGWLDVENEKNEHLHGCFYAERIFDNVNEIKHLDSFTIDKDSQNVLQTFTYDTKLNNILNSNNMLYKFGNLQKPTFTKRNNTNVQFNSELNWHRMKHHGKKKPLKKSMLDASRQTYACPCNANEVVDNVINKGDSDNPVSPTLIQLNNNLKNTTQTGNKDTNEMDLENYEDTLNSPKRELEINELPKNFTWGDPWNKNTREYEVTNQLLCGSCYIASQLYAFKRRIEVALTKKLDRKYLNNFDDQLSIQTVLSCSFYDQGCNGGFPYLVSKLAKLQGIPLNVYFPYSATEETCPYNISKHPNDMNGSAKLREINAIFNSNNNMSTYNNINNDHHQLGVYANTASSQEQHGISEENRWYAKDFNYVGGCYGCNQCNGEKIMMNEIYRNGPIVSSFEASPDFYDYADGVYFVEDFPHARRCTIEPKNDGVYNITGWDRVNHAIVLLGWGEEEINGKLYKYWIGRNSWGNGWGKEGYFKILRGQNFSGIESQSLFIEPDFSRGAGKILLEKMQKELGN
row,Structure (SMILES),% Inhibition @ 10 uM [%]
1,Cc1ccc(S(=O)(=O)N2CCCN(S(=O)(=O)c3ccc(C)c(C)c3)CC2)cc1C,22.6
2,Cc1nc2c(nc(C)n2-c2ccccc2)s1,2.92
3,CCOC(=O)/C(C#N)=C/c1c(Oc2cccc(C)c2C)nc2ccccn2c1=O,77.8
4,CCCc1nc(N)c(C#N)c(-c2ccccc2)c1CC,-0.631
5,CCOc1ccc(-c2cn(-c3ccccc3F)c(S)n2)cc1,56.2
6,Cc1ccc(NC(=O)C(Cc2ccc([N+](=O)[O-])cc2)N2C(=O)c3ccccc3C2=O)cc1[N+](=O)[O-] (stereo not shown),-2.47
7,O=C(Nc1nc(-c2ccc(Br)cc2)cs1)c1ccco1,-2.99
8,CN1CCN(C(=O)Cn2nc(-c3ccc(Cl)cc3)c3ccccc3c2=O)CC1,2.95
9,COC(=O)/C(C#N)=C/c1c(Oc2cccc(C)c2C)nc2ccccn2c1=O,-5.1
10,Cc1ccc(NS(=O)(=O)c2ccc(NC(=O)COc3ccccc3)cc2)c(C)c1,-4.7
11,COc1cc(C2=N/C(=C\c3ccc(C(C)(C)C)cc3)C(=O)O2)cc(OC)c1OC,84.3
12,Cc1cc(-c2ccco2)c(C#N)c(S)n1,51.7
13,Nc1c(C(=O)Nc2nccs2)sc2nc(-c3cccs3)cc(C(F)(F)F)c12,76.8
14,Cc1ccc(C2C(C#N)=C(N)SC(N)=C2C#N)c(C)c1,27.4
15,CCN(CC)C1=NC(C(F)(F)F)(C(F)(F)F)N=C(c2ccc(OC)cc2)O1,-3.53
16,CSc1nc(C)cc(C(F)(F)F)c1C#N,4.97

row,Structure (SMILES),% Inhibition @ 10 uM [%]
1,CCS(=O)(=O)c1nc(S(=O)(=O)c2ccc(Cl)cc2)c(N2CCOCC2)s1,-2.25
2,CC1=CC2=NC(=O)/C(=C\c3ccc(-c4ccccc4Cl)o3)C(=N)N2O1,-1.65
3,COc1ccc2nc3sc(C(=O)N4CCC5(CC4)OCCO5)cc3cc2c1,-4.16
4,O=C(CCCC(=O)c1ccccc1)NC(c1ccccc1)c1ccccc1,-1.46
5,Cn1c2ccccc2c2nc3cc4ccccc4cc3nc21,-2.54
6,N#Cc1c(C(F)(F)F)cc(-c2cccs2)nc1SCC(=O)N1CCCCC1,87
7,CCOC(=O)c1c(C)nc(C)c(C(=O)OCC)c1-c1ccccc1,1.57
8,CCn1cc(CNC(=O)c2cc(-c3ccccc3OC)nc3ccccc23)cn1,-10.2
9,c1ccc(CC2CCN(Cc3ccco3)CC2)cc1,-2.56
10,COc1ccc(C2C3CCc4cc(OC)ccc4C3=NN2/C(C)=C/C(C)=O)cc1 (stereo not shown),58.5
11,COc1ccc(C(=O)CCC(=O)NC2=NCCS2)cc1,-3.21
12,COc1ccc2nc3sc(C(=O)N4CCN(C)CC4)cc3cc2c1,-5.06
13,COCCCNC(=O)c1noc2c1COc1ccc(C)cc1-2,5.1
14,O=C(CSC1CC(=O)N(c2cccc(Cl)c2)C1=O)Nc1ccc(F)cc1 (stereo not shown),2.13
15,N#Cc1c(C(F)(F)F)cc(-c2cccs2)nc1SCC(=O)NC1CC1,1.76
